# The whole screen tested about 68,000 compounds, of which about 2,700 (4%) showed an effect of 50% or more. Many of the other results were omitted from the sample, so strong results are more common in it than they were.
# System: Plasmodium berghei
# Assay: Screen against P. berghei liver stage (PbLuc), transformed with Luciferase, at 2uM
# Format: functional, HepG2
# Details: tested at 2 uM
row,Compound,INHIBITION [%]
1,Cn1c(C2CC2)nc2c1CCN(CCOc1ccccc1C#N)C2,-16.16
2,NC(=O)c1cn(CC2CC2)c(C2CC2)n1,-4.87
3,COCC(NC(=O)c1cc(NC(C)=O)ccc1Cl)c1ccnn1C (stereo not drawn),21.97
4,O=C(NCc1cc(C2CC2)n(C2CCCC2)n1)C1CC1,14.47
5,Cc1nc(C)n(CC2CCCCN2CCCS(C)(=O)=O)n1 (stereo not drawn),-12.84
6,O=C(CCC1CCCO1)NCc1ccc(Br)cc1F (stereo not drawn),1.52
7,Cc1ncc(CN2CCC(O)(c3ccccc3F)CC2)cn1,4.19
8,COc1ccccc1C(=O)N1CCN(C(=O)CCn2ccnc2)CC1,51.4
9,CCc1c(C)nc2cc(C3CCN(Cc4cccc(F)c4)C3)nn2c1O (stereo not drawn),65.74
10,Fc1cc(Cl)cnc1N1CCCC(c2nccn2Cc2ccccn2)C1 (stereo not drawn),3.97
11,CC(C)(C)c1n[nH]cc1CNC1CCC(C(F)(F)F)CC1 (stereo not drawn),64.92
12,N#CCCN(C(=O)CCc1cccnc1)c1ccc2c(c1)OCCO2,33.26
13,CN(C)C(=O)n1c(C(=O)NC(C)(C)CO)cc2c1c1ccccc1n2C,50.35
14,CN(C)c1ccc(CN2CCN(c3ccc(C#N)cc3)C(=O)C2)cn1,-13.81
15,Cc1cc(C)cc(CCC(=O)N(C)CCc2cn[nH]c2)c1,-4.26
16,O=C(NC1CCC1)[C@@H]1C[C@@H]2CCN(CCc3ccccc3)C[C@H]2O1,-39.67
17,Cc1csc(C2CCCN(C(=O)c3c[nH]c(C)n3)C2)n1 (stereo not drawn),-92.68
18,COc1ccc(OCCN(C)Cc2nc3c(cnn3C)c(=O)[nH]2)cc1,72.31
19,COc1ccc(C(O)CN2CC(n3nc(C)cc3C)C2)cc1 (stereo not drawn),-1.02
20,COc1ccc(OC)c(CNCc2ccnc(N3CCOCC3)c2)c1,-28.39
21,Cn1ccc(C(=O)NCc2ccc(N3CCCCC3)nc2)cc1=O,26.06
22,Cc1n[nH]c(C)c1C1COCCN1C(=O)Cc1cccc(F)c1 (stereo not drawn),13.24
23,Cc1cccc(N(C)Cc2cc(=O)n3oc(C)cc3n2)c1,4.91
24,COc1ccc2c(C)c(C(=O)NCC3CN(S(C)(=O)=O)CCO3)oc2c1 (stereo not drawn),60.71
25,CN(C)C(C(=O)N1CCN(CCn2cccc2)CC1)c1ccc(F)cc1 (stereo not drawn),31.51
26,CCOCCN1CCC(C(=O)c2cc(F)ccc2F)CC1,43
27,CCOCc1nn(CC2CC2)c2c1CN(Cc1cccs1)CC2,34.93

row,Compound,INHIBITION [%]
1,Fc1ccc(CNc2ccccc2Cn2cncn2)cc1,32.93
2,CS(=O)(=O)N1CCC(NC(=O)COc2ccc(Cl)c(Cl)c2)CC1,-34.45
3,CN(Cc1ccc(F)cc1)C(=O)CN1CCOC(Cn2cncn2)C1 (stereo not drawn),2.08
4,Cc1nc(C2CCCN(C(=O)c3cnn(C(C)(C)C)c3)C2)no1 (stereo not drawn),56.12
5,CC(C)(C)c1cnc(CN2CCC(CN3CCOCC3)CC2)o1,-10.87
6,CCOC(C)c1noc(CN(C)C(=O)C2C(C)(C)C2(C)C)n1 (stereo not drawn),20.14
7,CCCC1CCCN(C(=O)Nc2cccnc2OC)CC1 (stereo not drawn),0.73
8,COc1ccccc1C1=NOC(CC2(C(=O)O)CCOCC2)C1 (stereo not drawn),8.89
9,CC(C)N1CCC(N2CCOC3(CCCC3)C2)C1=O (stereo not drawn),-0.75
10,Cc1ncccc1C(=O)Nc1cccc(Cn2ccccc2=O)c1,45.67
11,CC(C)c1nnc2n1CCN(C(=O)c1ccc(CN(C)C)cc1)C2,50.72
12,Cc1cc(C)nc(NCCC(=O)NCCn2ccc3ccccc32)n1,50.94
13,CC(C)c1nc2c(n1C)CCN(CC(=O)Nc1nncs1)C2,60.09
14,c1ccc(OCC2CC2)c(CNC2CCc3ncnn3C2)c1 (stereo not drawn),54.2
15,C=C(C)COc1cccc(CN(C)C(C)c2nccs2)c1 (stereo not drawn),-10.78
16,O=C(NC1CCN(c2ncccc2F)C1)c1cccc(-n2ccnn2)c1 (stereo not drawn),25.78
17,Cc1c[nH]nc1C1CCN(S(=O)(=O)N(C)C)CC1,20.73
18,c1ccc2c(c1)nc1n2[C@@H](CNCc2nccs2)COC1,24.64
19,COCCn1cc2c(n1)C(CNS(C)(=O)=O)OCC2 (stereo not drawn),35.07
20,Cc1noc(C)c1CN1CC[C@H]2OCC[C@@H](C(=O)NCC3CC3)[C@@H]2C1,6.04
21,Cc1cc(CN(C)C(=O)C(c2cccnc2)N2CCOCC2)n[nH]1 (stereo not drawn),39.92
22,Cc1nnc([C@]23COC[C@H]2CN(Cc2cccs2)C3)o1,27.73
23,O=C(c1ccc(S(=O)(=O)NCC(F)F)cc1)N1C[C@H]2CNC[C@H]2C1,57.75
24,CNC(=O)C1CCC(NC(=O)c2cc(C3CC3)n(C(C)(C)C)n2)CC1 (stereo not drawn),37
25,CCC(NC(=O)C1CCN(S(C)(=O)=O)CC1)c1ccc(OC)cc1 (stereo not drawn),19.7
26,CCN1CCNC(=O)C12CCN(C(=O)Cc1ccccn1)CC2,31.84

# Source: ChEMBL document CHEMBL4513216, “Probing the Open Global Health Chemical Diversity Library for Multistage-Active Starting Points for Next-Generation Antimalarials” (ACS Infect Dis, 2020)
